# Article PMC5540273 (PLoS ONE, 2017)
# Test system: FGFR2
# Conditions: concentration: 1 μM, replicates: in singlicate; n = 1
# 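Further: KINOMEscan kinase panel screen.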
row,SMILES,%Inh [%]
1,O=C(Nc1cccc(-c2nn3ccccc3c2-c2ccnc(Nc3cccc(C(F)(F)F)c3)n2)c1)c1c(F)cccc1F [GSK292658],20
2,COc1ccc(Nc2nccc(N3CCC(NC(=O)Nc4cccc(OC)c4)C3)n2)cc1 (stereo not drawn) [GSK1379742],7
3,Cc1cccc(NC(=O)Nc2ccc(Oc3ncnc4ccn(C)c34)cc2)c1,0
4,O=C(NC1CCN(c2ccnc(Nc3ccc(F)cc3)n2)C1)c1cc2ccccc2s1 (stereo not drawn) [GSK1379716],3
5,O=c1[nH]cc(-c2ccc(N3CCOCC3)cc2)c2sc(-c3cn[nH]c3)cc12 [GSK2276055],0
6,Nc1ncc(-c2cccnc2)c2scc(-c3ccc4c(c3)CCN4C(=O)Cc3ccccc3)c12 [GSK683281],10
7,O=C(Nc1cccc(Oc2ccc3nc(NC(=O)C4CC4)cn3n2)c1)c1ccccc1C(F)(F)F,23
8,Cl.Cl.NCC(NCc1ccc(-c2ccnc3[nH]ccc23)s1)c1ccccc1 (stereo not drawn) [GSK1321565],0
9,COc1ccc(CNC(=O)NC2CCN(c3ccnc(Nc4ccc(F)cc4)n3)CC2)cc1 [GSK1379788],0
10,CCn1c(-c2nonc2N)nc2c(C#CC(C)(C)O)nc(OC[C@H](N)c3ccccc3)cc21 [GSK943949],4
11,CN(c1ccc(NC(=O)Nc2cc(C(F)(F)F)ccc2F)cc1)c1ccnc(Nc2ccc(S(N)(=O)=O)cc2)n1 [GW809893],70
12,O=C(Nc1n[nH]c2nc(-c3ccc(O)cc3)ccc12)C1CC1 [SB-710363],0
